High-throughput results as filed in PubChem.
An excerpt weighted towards active compounds, which were near 4.6% of everything screened.
tim23-1 inh: growth inhibitors of tim23-1 mutant yeast | AID 463212 | S. cerevisiae tim23-1 growth, BacTiter-Glo luminescence, 24 h | inhibition, % at 20 µM | 1.3% of 330,000 active;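 active means growth inhibition of the mutant yeast at or above 50%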;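 further: temperature-sensitive mutant grown at 25 °C; plate controls were DMSO-treated mutant yeast for no effect and medium wells lacking yeast for full effect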
NALP3 yeast inh: inhibitors of NALP3 inflammasome in yeast; Yeast reconstituted NLRP3/ASC/caspase-1, beta-gal luminescence, 24 h; inhibition, % at 10 µM; 0.39% of 330,000 active;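 active means inhibition of 50% or more; inactive means inhibition below 50%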;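 further: plate controls were induced DMSO wells for no effect and uninduced yeast grown without galactose for full effect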
SKKanGAS inh: blocks kanamycin growth of S. pyogenes SKKanGAS strain. inhibition, % at 7.5 µM. 1.3% of 300,000 active. BacTiter-Glo, 6 h;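 active means mean replicate score, as percent of positive control median, at least 50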;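 further: strain carries kanamycin resistance gene driven by streptokinase promoter and grows in 40 µg/ml kanamycin; loss of luminescence reflects streptokinase promoter inhibition or plain growth inhibition; 0% = median of DMSO wells and 100% = positive control at its reference dose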
TIM10 inh: inhibits growth of TIM10 yeast strain. S. cerevisiae TIM10 strain growth, BacTiter-Glo luminescence, 24 h. inhibition, % at 10 µM. 1.4% of 330,000 active. AID 463195;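 active means inhibition of 40% or more at the single tested concentration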;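 further: wild-type TIM10 isogenic control strain grown at permissive 25 °C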
tim10-1 inh: tim10-1 yeast growth inhibition; S. cerevisiae tim10-1 ts strain growth, BacTiter-Glo, 24 h; 2.2% of 330,000 active; AID 463190; inhibition, % at 20 µM;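 active means inhibition of at least 40%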;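 further: mutant grown at 25 °C; 0% = DMSO wells with yeast and 100% = wells holding no yeast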
* hit, by the source's call; . = no result given.

SMILES | tim23-1 inh | NALP3 yeast inh | SKKanGAS inh | TIM10 inh | tim10-1 inh
COc1cccc(-c2nnc(NC(=O)c3ccc(Cl)s3)o2)c1 | 14 | 14 | 96* | 3 | 12
Brc1ccc(-c2ccc(/C=N/Nc3nc(N4CCOCC4)nc(N4CCOCC4)n3)o2)cc1 | 11 | 18 | 22 | 7 | 3
O=C(c1ccc(CNS(=O)(=O)c2ccc(Br)cc2)cc1)N1CCCC1 | -5 | 7 | 6 | -2 | -1
O=C(N/N=C/c1ccco1)c1ccc(Br)o1 | -4 | 5 | -10 | -21 | -32
COc1ccc(C2NC(=O)c3ccccc3N2)cc1OC (configuration not stated) | 11 | -4 | 0 | 10 | 22
COCCCNC(=O)/C(C#N)=C/c1ccc(OCC(=O)O)c(OC)c1 | 2 | 7 | 1 | 10 | -4
CCC1CCCCN1C(=S)NC(=O)c1cccc([N+](=O)[O-])c1 (configuration not stated) | 31 | 17 | 53* | 30 | 35
CCOc1ccc(NC(=O)COC(=O)c2ccc3c(c2)OCCO3)cc1 | -3 | 12 | . | 2 | -8
Cc1nn(C(C)C(=O)N2CCOCC2)c(C)c1[N+](=O)[O-] (configuration not stated) | 5 | -4 | 14 | -1 | 0
Cc1ccc2nc(N3CCN(C(=O)CCCC(=O)O)CC3)nc(-c3ccccc3)c2c1 | 29 | 5 | 14 | 21 | 25
CCN1CCN(Cc2ccc(NC(=O)c3cc(NC(=O)c4cc(-c5ccc(OC)cc5)n[nH]4)cc(OC)c3)cc2C(F)(F)F)CC1 | 8 | 15 | 71* | 5 | 8
COc1cc(/C=C(\CCC(=O)O)c2nc3ccccc3s2)ccc1OCC(=O)Nc1c(Cl)cccc1Cl | 19 | 15 | . | 10 | 12
COc1c(N2CCN[C@H](C)C2)c(F)cc2c(=O)c(C(=O)O)cn(C3CC3)c12 | 9 | 16 | 101* | -6 | 5
O=C(Nc1cccc(-c2ccc(N3CCOCC3)nn2)c1)c1ccccc1Cl | 16 | 23 | 50* | 2 | 4
COc1ccccc1Nc1nc(N)nc(CN2CCN(c3ccccc3F)CC2)n1 | 12 | 10 | 62* | -3 | 21
N/C(=N\OC(=O)C1CCCCC1)c1ccncc1 | 11 | -4 | -12 | 14 | 19
COc1ccc(CCC(=O)OCc2csc(CC(=O)Nc3ccccc3C)n2)cc1 | 24 | 20 | 0 | 0 | 26
Cc1cc(C)c(C)c(S(=O)(=O)NC(C(=O)NCCc2ccco2)C(C)C)c1C (configuration not stated) | 23 | 19 | . | -1 | 16
O=C(CN1c2ccccc2Sc2ccccc21)NNC(=S)Nc1ccc(Cl)cc1Cl | 3 | 15 | 111* | 10 | 26
O=C(NNC(=O)c1cccnc1SCc1cccc([N+](=O)[O-])c1)c1ccccn1 | 41 | -4 | 75* | 22 | 24
O=C1CCC/C(=N\NC(=O)c2ccc(CSc3cccc4cccnc34)cc2)C1 | -3 | 16 | 0 | 14 | 7
CC(C)=CCC/C(C)=C/Cc1c(O)ccc(C(=O)/C=C/c2ccc(O)cc2)c1O | 1 | 24 | 106* | 15 | -60
CN(C)CCOc1ccc(/C(=C(/CCCl)c2ccccc2)c2ccccc2)cc1 | 11 | 8 | 101* | 12 | 13
Cc1ccc(NC(=S)c2nc3ccccc3[nH]2)cc1 | 49 | 15 | 93* | 19 | 26
O=C(CSc1nnc(NC(=O)c2ccccc2[N+](=O)[O-])s1)NC1CCCC1 | 14 | -4 | 51* | 13 | 10
SMILES | tim23-1 inh | NALP3 yeast inh | SKKanGAS inh | TIM10 inh | tim10-1 inh
CC(C)C1OC2c3cccc4cccc(c34)C2N1c1ccccc1 (configuration not stated) | -8 | 8 | 80* | -7 | 10
Cn1c2ccccc2c(=O)c2ccc(C#Cc3ccc(N)cc3)cc21 | 30 | 14 | 70* | 21 | 27
O=C1C=C(Nc2ccccc2)c2ccccc2C1=O | 16 | 7 | 68* | 21 | 24
Cc1ccc(C(C)C)c(OCc2ccc(C(=O)N/N=C/c3ccc(O)cc3O)cc2)c1 | . | . | 87* | . | .
CCOc1ccc(-c2cc(C(=O)N/N=C(\C)c3cccnc3)c3ccccc3n2)c(OCC)c1 | 17 | 14 | 8 | 12 | 15
CCN(CC)c1nc(Nc2ccc([N+](=O)[O-])cc2)nc(N(CC)CC)n1 | 22 | 17 | 65* | 6 | 13
O=C(Nc1nnc(-c2ccc(Br)cc2)o1)c1cccc(N2C(=O)CCC2=O)c1 | 14 | 26 | 88* | -1 | 7
O=C1C=C(Nc2cccc3cccnc23)c2ccccc2C1=O | 18 | 17 | 63* | 17 | 13
O=C(Cn1cnc([N+](=O)[O-])c1)Nc1ccccc1C(F)(F)F | 0 | 15 | 1 | 8 | 1
Cc1cc(/C=C2\SC(=S)N(C)C2=O)c(C)n1-c1cccc(O)c1 | -1 | 31 | 91* | 24 | -3
CCOC(=O)[C@H]1[C@H]2COc3ccc(OC)cc3[C@@H]2N2C(=O)c3cc(F)c(F)cc3NC(=O)[C@@]12C | 17 | 11 | . | 10 | 23
Cc1ccccc1-c1cc(C(=O)Nc2sc(C(=O)OC(C)C)c(C)c2C#N)c2ccccc2n1 | 13 | 17 | 59* | 11 | 20
Cc1cc2c(=O)n(Cc3ccco3)c(SCC(=O)c3ccc(Cl)s3)nc2s1 | -3 | 3 | -7 | 3 | 9
CCCN(CCC)C1=N/C(=C\c2ccco2)C(=O)N1c1ccccc1 | 48 | 9 | 0 | 15 | 35
Cc1cccc(NC(=O)CN2CCN(C(=O)C3CCCO3)CC2)c1C (configuration not stated) | -6 | 13 | -1 | 2 | -6
Cc1ccc(C(=O)Nc2ccc(F)cc2)cc1NC1=NC2CS(=O)(=O)CC2S1 (configuration not stated) | -7 | 16 | -1 | 0 | -28
O=[N+]([O-])c1ccc(N2CCCCC2)c(Cl)c1N1CCCCC1 | 9 | 13 | 93* | -2 | 9
CC(=O)NNC(=S)NC(=O)C(c1ccccc1)c1ccccc1 | 0 | 28 | 61* | 25 | 36
Cc1cc(C)n(-c2nc(Nc3ccccc3C)nc(-n3nc(C)cc3C)n2)n1 | 14 | 12 | 98* | 20 | 34
CC(=O)N1CCN(CC(=O)Nc2cc(S(=O)(=O)N3CCCCC3)ccc2C)CC1 | 1 | 12 | . | 1 | -5
Cc1cc(NC(=O)CSc2nc3cc(Cl)ccc3c(=O)n2C(C)C)no1 | 4 | -4 | . | -2 | -2
CC(C)=CCc1c(O)cc(O)c2c(=O)c3c(CC=C(C)C)c(O)ccc3oc12 | 34 | 19 | 106* | 21 | -10
C[n+]1ccc(/C=N/Nc2nc(Cl)c(C#N)c(Cl)c2Cl)cc1 | 6 | 37 | 91* | -13 | 0
c1ccc(-c2ccc(C3=Nn4c(nnc4-c4cccs4)SC3)cc2)cc1 | 24 | 2 | 51* | 12 | -9
O=C(NNc1ccccc1Br)C(O)(c1cccc(C(F)(F)F)c1)c1cccc(C(F)(F)F)c1 | 9 | 7 | 101* | -6 | 27
Fc1ccccc1NC(=S)NCCc1ccccc1 | 18 | 25 | 6 | 15 | 33
COc1cc2c(cc1OC)CN(CCC(C)c1ccc(Cl)cc1)CC2 (configuration not stated) | -8 | 22 | 0 | 0 | -9
